# Results taken from paper PMC7862700, “An all-to-all approach to the identification of sequence-specific readers for epigenetic DNA modifications on cytosine”.
# Tests used:
# Assay in all cases: DAPPL (digital affinity profiling via proximity ligation, sequencing); 10 mM Tris-HCl pH 7.5, 50 mM NaCl, 1 mM DTT, 4% glycerol, room temperature, 30 min; GST-TFs on glutathione beads, 16-mer random dsDNA library, 0.1% formaldehyde crosslink after washing; high values mean tight binding
# [1] = biological target: T1, FEV (Homo sapiens, UniProt Q99581 1-238); conditions: protein: recombinant; tags: N-terminal GST; dsDNA, one strand shown
# T1 sequence: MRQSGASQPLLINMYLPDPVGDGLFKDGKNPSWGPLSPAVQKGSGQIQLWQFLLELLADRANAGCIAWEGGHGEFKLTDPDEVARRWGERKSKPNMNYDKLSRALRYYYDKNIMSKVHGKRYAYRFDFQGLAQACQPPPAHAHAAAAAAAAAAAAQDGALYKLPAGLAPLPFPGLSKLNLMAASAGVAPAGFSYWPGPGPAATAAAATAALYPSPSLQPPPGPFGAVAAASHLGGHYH
# Procedure, shortened: (§1)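 Pools of DNA-barcoded human transcription factors, expressed in yeast as GST fusions on glutathione beads and combined with a tag-only sample, were incubated with 200 nmole of a 16-mer random double-stranded DNA library. Incubation took 30 min at room temperature in Tris/NaCl/DTT/glycerol buffer and was followed by washing, 0.1% formaldehyde crosslinking, proximity ligation (BsaI/T4 ligase, 1 h, 37 °C), PCR amplification and sequencing on an Illumina NextSeq500. Binding signal is the ratio of a hexamer's read frequency for a factor to its frequency for the tag-only sample.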
# [2] = biological target: ETV5 (Homo sapiens, UniProt P41161 1-510); conditions: protein: recombinant; tags: N-terminal GST; dsDNA, one strand shown
# Procedure, shortened: as §1
# [3] = biological target: HSF1 (Homo sapiens, UniProt Q00613 1-529); conditions: protein: recombinant; tags: N-terminal GST; chain copies: 3; dsDNA, one strand shown
# Procedure, shortened: as §1
# [4] = biological target: T2, SPIC (Homo sapiens, UniProt Q8N5J4 1-248); conditions: protein: recombinant; tags: N-terminal GST; dsDNA, one strand shown
# T2 sequence: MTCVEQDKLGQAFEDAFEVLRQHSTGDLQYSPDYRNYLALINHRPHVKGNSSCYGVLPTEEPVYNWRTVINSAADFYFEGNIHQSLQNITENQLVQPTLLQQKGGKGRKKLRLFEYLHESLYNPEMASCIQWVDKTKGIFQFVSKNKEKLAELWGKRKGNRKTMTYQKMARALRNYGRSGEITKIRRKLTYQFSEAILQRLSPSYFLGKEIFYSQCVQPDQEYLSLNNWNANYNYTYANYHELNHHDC
# Procedure, shortened: as §1
# [5] = biological target: ELF4 (Homo sapiens, UniProt Q99607 1-663); conditions: protein: recombinant; tags: N-terminal GST; dsDNA, one strand shown
# Procedure, shortened: as §1
# [6] = biological target: T3, ELK4 (Homo sapiens, UniProt P28324-2 1-405); conditions: protein: recombinant; tags: N-terminal GST; dsDNA, one strand shown
# T3 sequence: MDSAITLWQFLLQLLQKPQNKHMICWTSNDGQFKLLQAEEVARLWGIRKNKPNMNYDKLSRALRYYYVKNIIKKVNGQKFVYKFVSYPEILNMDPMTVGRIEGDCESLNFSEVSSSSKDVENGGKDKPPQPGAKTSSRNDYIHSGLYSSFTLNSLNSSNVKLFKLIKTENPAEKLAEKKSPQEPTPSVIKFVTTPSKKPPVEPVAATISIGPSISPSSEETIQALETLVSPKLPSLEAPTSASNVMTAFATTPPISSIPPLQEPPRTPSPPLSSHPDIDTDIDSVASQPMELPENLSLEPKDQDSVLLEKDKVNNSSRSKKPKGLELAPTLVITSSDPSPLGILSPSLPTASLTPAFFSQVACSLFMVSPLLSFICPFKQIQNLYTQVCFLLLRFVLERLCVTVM
# Procedure, shortened: as §1
# [7] = biological target: T4, ETV2 (Homo sapiens, UniProt O00321 1-342); conditions: protein: recombinant; tags: N-terminal GST; dsDNA, one strand shown
# T4 sequence: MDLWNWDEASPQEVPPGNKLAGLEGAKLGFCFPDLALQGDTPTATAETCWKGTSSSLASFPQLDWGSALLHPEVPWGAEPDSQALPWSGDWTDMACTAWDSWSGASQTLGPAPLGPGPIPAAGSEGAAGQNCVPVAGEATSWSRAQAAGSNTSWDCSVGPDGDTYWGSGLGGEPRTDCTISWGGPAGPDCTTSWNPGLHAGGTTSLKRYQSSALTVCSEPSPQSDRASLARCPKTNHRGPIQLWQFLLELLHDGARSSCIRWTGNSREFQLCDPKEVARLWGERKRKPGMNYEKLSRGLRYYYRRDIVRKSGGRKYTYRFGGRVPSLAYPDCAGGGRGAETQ
# Procedure, shortened: as §1
# [8] = biological target: T5, ELF3 (Homo sapiens, UniProt P78545 1-371); conditions: protein: recombinant; tags: N-terminal GST; dsDNA, one strand shown
# T5 sequence: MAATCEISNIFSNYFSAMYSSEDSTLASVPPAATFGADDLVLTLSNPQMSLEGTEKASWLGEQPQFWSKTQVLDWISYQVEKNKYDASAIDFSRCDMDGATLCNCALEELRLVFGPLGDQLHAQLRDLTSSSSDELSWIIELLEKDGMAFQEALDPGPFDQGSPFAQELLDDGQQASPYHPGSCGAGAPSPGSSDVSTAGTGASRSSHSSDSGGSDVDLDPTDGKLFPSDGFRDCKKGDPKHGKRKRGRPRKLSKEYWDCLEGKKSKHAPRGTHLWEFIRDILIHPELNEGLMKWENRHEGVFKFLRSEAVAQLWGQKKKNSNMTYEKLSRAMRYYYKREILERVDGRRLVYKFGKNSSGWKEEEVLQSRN
# Procedure, shortened: as §1
# [9] = biological target: CRX (Homo sapiens, UniProt O43186 1-299); conditions: protein: recombinant; tags: N-terminal GST; dsDNA, one strand shown
# Procedure, shortened: as §1
# [10] = biological target: ETV1 (Homo sapiens, UniProt P50549 1-477); conditions: protein: recombinant; tags: N-terminal GST; dsDNA, one strand shown
# Procedure, shortened: as §1
# [11] = biological target: T6, ERF (Homo sapiens, UniProt P50548 1-548); conditions: protein: recombinant; tags: N-terminal GST; dsDNA, one strand shown
# T6 sequence: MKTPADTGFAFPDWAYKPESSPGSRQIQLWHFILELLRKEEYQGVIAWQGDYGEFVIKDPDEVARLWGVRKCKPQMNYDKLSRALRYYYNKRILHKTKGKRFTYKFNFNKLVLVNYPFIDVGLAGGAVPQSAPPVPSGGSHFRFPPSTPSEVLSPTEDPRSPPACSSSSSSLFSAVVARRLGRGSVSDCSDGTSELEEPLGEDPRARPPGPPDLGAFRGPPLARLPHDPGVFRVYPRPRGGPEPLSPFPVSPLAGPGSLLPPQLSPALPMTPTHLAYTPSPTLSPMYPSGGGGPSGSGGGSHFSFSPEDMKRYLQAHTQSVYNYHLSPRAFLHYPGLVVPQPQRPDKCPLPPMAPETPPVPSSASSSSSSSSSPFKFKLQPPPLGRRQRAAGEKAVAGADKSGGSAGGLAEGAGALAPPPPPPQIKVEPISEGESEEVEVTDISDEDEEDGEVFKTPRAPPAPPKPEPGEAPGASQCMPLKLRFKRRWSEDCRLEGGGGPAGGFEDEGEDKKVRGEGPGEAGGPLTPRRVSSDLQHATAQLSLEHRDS
# Procedure, shortened: as §1
# [12] = biological target: T7, ETV3L (Homo sapiens, UniProt Q6ZN32 1-361); conditions: protein: recombinant; tags: N-terminal GST; dsDNA, one strand shown
# T7 sequence: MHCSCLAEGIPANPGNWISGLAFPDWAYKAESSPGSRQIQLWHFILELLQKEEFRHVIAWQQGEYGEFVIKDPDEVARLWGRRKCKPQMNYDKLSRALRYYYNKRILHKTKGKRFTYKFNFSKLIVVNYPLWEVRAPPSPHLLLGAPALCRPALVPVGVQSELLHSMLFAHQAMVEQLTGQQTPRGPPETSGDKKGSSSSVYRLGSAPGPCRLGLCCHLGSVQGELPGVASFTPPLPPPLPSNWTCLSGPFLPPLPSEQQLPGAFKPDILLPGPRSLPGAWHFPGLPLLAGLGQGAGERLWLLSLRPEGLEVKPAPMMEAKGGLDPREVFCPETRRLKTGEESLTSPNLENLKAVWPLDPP
# Procedure, shortened: as §1
# [13] = biological target: T8, ETS2 (Homo sapiens, UniProt P15036 1-469); conditions: protein: recombinant; tags: N-terminal GST; dsDNA, one strand shown
# T8 sequence: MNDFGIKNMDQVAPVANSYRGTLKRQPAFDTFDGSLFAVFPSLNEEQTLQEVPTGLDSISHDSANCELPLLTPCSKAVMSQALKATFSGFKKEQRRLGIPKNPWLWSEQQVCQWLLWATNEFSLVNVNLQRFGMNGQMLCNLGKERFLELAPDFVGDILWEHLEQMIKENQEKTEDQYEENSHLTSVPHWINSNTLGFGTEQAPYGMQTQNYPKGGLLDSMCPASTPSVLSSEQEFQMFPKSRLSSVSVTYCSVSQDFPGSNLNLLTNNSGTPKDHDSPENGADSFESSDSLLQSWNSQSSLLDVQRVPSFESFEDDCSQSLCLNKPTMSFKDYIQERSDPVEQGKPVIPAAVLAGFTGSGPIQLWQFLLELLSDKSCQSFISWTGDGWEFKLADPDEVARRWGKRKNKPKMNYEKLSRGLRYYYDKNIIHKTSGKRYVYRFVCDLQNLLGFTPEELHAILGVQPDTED
# Procedure, shortened: as §1
# [14] = biological target: T9, SPDEF (Homo sapiens, UniProt O95238 1-335); conditions: protein: recombinant; tags: N-terminal GST; dsDNA, one strand shown
# T9 sequence: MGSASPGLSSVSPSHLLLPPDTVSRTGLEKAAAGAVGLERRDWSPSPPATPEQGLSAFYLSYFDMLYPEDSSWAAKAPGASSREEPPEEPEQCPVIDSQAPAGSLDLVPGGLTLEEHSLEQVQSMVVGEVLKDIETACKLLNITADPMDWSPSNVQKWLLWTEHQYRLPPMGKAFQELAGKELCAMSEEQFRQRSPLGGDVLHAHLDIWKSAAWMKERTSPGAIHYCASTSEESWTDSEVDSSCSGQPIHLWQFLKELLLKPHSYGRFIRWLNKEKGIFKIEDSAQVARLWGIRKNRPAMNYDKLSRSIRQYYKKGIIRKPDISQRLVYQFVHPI
# Procedure, shortened: as §1
# [15] = biological target: T10, ETV7 (Homo sapiens, UniProt Q9Y603 1-341); conditions: protein: recombinant; tags: N-terminal GST; dsDNA, one strand shown
# T10 sequence: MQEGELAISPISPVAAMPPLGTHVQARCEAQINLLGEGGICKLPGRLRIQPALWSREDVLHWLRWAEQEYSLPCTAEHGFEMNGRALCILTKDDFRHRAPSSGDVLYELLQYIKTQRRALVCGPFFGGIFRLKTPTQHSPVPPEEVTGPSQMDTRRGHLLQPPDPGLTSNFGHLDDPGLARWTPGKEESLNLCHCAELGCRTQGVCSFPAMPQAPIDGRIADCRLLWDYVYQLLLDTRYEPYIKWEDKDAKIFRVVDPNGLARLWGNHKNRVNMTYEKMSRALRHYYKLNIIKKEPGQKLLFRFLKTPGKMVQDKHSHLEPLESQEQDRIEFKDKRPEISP
# Procedure, shortened: as §1
# [16] = biological target: T11, ELF5 (Homo sapiens, UniProt Q9UKW6-2 1-255); conditions: protein: recombinant; tags: N-terminal GST; dsDNA, one strand shown
# T11 sequence: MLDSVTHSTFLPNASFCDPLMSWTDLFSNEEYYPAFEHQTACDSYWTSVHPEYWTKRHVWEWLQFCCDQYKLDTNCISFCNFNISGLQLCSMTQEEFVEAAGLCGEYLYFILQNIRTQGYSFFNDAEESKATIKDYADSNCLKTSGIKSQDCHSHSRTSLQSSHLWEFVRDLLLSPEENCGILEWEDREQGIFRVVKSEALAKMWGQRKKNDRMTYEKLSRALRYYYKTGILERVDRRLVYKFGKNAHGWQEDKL
# Procedure, shortened: as §1
# [17] = biological target: T12, ETV3 (Homo sapiens, UniProt P41162-2 1-143); conditions: protein: recombinant; tags: N-terminal GST; dsDNA, one strand shown
# T12 sequence: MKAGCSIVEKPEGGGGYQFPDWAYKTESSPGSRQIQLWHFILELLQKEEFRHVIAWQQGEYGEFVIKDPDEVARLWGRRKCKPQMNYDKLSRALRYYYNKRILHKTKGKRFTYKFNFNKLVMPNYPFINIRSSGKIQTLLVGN
# Procedure, shortened: as §1
# [18] = biological target: ETV6 (Homo sapiens, UniProt P41212 1-452); conditions: protein: recombinant; tags: N-terminal GST; dsDNA, one strand shown
# Procedure, shortened: as §1
# Sequence of ETV5 (P41161 whole entry): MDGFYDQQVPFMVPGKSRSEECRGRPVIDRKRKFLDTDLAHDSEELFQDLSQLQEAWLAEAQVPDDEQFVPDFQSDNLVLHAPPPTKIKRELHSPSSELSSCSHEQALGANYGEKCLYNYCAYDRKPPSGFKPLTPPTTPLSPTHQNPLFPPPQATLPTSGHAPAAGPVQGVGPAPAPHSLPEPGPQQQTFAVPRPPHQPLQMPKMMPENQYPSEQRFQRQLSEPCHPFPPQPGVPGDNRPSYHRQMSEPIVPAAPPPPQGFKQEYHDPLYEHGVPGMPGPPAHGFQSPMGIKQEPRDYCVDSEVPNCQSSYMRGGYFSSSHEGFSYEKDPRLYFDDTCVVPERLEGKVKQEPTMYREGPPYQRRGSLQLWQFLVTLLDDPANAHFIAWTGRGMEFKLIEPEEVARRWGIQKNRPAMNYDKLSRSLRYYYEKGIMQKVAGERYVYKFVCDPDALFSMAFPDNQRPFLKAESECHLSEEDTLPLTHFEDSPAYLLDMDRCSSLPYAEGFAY
# Sequence of CRX (O43186 whole entry): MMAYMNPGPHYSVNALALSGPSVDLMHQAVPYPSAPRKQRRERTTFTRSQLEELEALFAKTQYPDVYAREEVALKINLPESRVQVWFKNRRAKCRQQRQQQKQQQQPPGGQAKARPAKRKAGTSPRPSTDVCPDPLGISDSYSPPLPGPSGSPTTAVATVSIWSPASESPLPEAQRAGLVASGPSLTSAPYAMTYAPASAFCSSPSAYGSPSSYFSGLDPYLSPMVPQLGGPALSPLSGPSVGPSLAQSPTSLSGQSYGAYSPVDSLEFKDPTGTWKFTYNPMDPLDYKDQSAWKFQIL
# Sequence of ETV6 (P41212 whole entry): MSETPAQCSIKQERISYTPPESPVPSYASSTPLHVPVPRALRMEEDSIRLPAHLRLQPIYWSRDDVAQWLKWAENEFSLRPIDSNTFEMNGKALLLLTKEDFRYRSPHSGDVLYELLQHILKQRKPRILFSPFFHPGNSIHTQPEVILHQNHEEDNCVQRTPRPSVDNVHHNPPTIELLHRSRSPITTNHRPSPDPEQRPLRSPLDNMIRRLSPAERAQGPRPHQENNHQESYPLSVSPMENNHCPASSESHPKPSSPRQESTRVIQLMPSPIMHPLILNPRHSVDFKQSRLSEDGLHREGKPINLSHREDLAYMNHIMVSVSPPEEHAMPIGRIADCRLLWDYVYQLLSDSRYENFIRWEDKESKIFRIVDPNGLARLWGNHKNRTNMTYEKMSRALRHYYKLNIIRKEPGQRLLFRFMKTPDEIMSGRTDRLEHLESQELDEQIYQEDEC
# Sequence of ETV1 (P50549 whole entry): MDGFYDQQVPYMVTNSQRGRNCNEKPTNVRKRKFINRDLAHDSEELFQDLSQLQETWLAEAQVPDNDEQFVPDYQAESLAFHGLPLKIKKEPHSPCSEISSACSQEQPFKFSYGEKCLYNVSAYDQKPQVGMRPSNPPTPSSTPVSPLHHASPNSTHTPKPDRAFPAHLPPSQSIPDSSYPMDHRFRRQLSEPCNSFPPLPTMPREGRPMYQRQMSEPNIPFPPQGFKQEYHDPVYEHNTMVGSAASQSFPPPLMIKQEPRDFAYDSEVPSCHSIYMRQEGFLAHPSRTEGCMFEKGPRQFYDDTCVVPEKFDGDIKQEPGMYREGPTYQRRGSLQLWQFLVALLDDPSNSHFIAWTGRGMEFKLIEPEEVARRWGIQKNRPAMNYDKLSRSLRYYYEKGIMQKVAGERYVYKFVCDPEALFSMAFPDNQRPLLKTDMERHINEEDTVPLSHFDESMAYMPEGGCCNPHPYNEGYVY
# Sequence of ELF4 (Q99607 whole entry): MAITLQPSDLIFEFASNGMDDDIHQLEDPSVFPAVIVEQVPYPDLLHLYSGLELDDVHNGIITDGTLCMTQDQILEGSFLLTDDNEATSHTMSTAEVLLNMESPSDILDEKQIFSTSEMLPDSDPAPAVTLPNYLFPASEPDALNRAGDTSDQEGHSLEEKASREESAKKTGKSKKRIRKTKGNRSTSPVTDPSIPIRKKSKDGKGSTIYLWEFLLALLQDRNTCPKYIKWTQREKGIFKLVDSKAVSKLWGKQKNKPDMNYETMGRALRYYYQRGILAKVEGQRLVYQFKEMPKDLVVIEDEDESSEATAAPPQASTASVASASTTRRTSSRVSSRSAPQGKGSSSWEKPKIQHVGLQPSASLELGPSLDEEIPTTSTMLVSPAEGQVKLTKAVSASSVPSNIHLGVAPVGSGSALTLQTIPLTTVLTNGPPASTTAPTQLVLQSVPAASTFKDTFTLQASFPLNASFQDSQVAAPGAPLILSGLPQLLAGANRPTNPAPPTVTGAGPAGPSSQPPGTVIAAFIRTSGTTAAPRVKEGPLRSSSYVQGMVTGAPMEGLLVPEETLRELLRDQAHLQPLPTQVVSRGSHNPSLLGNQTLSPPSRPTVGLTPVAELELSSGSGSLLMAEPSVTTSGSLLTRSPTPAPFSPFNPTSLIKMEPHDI
# Sequence of HSF1 (Q00613 whole entry): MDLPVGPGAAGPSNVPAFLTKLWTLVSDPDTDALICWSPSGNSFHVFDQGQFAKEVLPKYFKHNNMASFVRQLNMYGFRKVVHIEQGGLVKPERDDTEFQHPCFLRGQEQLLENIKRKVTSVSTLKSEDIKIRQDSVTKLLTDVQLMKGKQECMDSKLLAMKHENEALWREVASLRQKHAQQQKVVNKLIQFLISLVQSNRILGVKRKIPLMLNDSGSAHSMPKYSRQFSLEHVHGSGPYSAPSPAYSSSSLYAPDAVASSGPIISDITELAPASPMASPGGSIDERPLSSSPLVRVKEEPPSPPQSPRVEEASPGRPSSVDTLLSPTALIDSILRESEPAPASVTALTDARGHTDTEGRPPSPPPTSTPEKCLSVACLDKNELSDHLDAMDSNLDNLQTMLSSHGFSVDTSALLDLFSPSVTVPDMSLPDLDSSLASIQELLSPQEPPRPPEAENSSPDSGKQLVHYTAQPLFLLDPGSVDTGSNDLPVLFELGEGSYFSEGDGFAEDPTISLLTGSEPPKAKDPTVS
sequence,measurement,setting,value
AATACT,binding signal,[1],"1.21 fold enrichment (6-mer frequency, TF over GST control)"
same,binding signal,[2],"1.27 fold enrichment (6-mer frequency, TF over GST control)"
same,binding signal,[3],"1.34 fold enrichment (6-mer frequency, TF over GST control)"
same,binding signal,[4],"1.25 fold enrichment (6-mer frequency, TF over GST control)"
same,binding signal,[5],"1.16 fold enrichment (6-mer frequency, TF over GST control)"
same,binding signal,[6],"1.24 fold enrichment (6-mer frequency, TF over GST control)"
same,binding signal,[7],"1.36 fold enrichment (6-mer frequency, TF over GST control)"
same,binding signal,[8],"1.26 fold enrichment (6-mer frequency, TF over GST control)"
same,binding signal,[9],"1.47 fold enrichment (6-mer frequency, TF over GST control)"
same,binding signal,[10],"1.26 fold enrichment (6-mer frequency, TF over GST control)"
same,binding signal,[11],"1.19 fold enrichment (6-mer frequency, TF over GST control)"
same,binding signal,[12],"1.24 fold enrichment (6-mer frequency, TF over GST control)"
same,binding signal,[13],"1.23 fold enrichment (6-mer frequency, TF over GST control)"
same,binding signal,[14],"1.15 fold enrichment (6-mer frequency, TF over GST control)"
same,binding signal,[15],"1.31 fold enrichment (6-mer frequency, TF over GST control)"
same,binding signal,[16],"1.37 fold enrichment (6-mer frequency, TF over GST control)"
same,binding signal,[17],"1.28 fold enrichment (6-mer frequency, TF over GST control)"
same,binding signal,[18],"1.4 fold enrichment (6-mer frequency, TF over GST control)"
